# SRC2 TRFRET art: TR-FRET signal artefacts, primary screen, artefact control for PPARgamma SRC-2 agonist project, biochemical; TR-FRET artefact counter-screen; stronger effect = higher value; hit rate 0.4% among 200,000; AID 1049, 2008; TR-FRET ratio at 8 µM; in the data active = TR-FRET ratio above about 2000
# SRC1 TRFRET art: TR-FRET detection interference compounds, primary screen, artefact control for PPARgamma SRC-1 recruitment agonists, biochemical, TR-FRET emission ratio; TR-FRET ratio at 8 µM; TR-FRET detection artefact counter-screen; stronger effect = higher value; hit rate 0.34% among 99,000; in the data active = TR-FRET ratio above about 2300
# PPARg SRC1 recr: PPARgamma agonists recruiting SRC-1 coactivator, primary screen, biochemical. PPARgamma-SRC-1 coactivator recruitment biochemical assay. hit rate 0.41% among 200,000. activation, % at 8 µM. Peroxisome proliferator-activated receptor gamma (Homo sapiens), P37231; in the data active = activation above about 19%
# SRC3 TRFRET art: TR-FRET detection interference compounds, artefact control for PPARgamma SRC-3 recruitment agonists, biochemical, TR-FRET ratio | TR-FRET artefact counter-screen, PPARgamma/SRC-3 format; stronger effect = higher value | TR-FRET ratio at 8 µM | hit rate 0.39% among 99,000; in the data active = TR-FRET ratio above about 2000
# PPARg SRC-2 ag: agonists of PPARg-SRC-2 recruitment, primary screen, biochemical, HTS. PPARgamma LBD-SRC-2 recruitment. activation, % at 8 µM. hit rate 0.34% among 200,000. AID 1032, 2008
# PPARg SRC-3 ag: PPARgamma agonists recruiting SRC-3 coactivator, primary screen, biochemical; Peroxisome proliferator-activated receptor gamma (Homo sapiens), P37231; biochemical PPARgamma/SRC-3 coactivator recruitment assay; activation, % at 8 µM; hit rate 0.26% among 200,000; AID 731, 2007; in the data active = activation above about 23%
# PPARg SRC2 ag: agonists of PPARgamma SRC-2 coactivator recruitment, confirmation, biochemical, HTS; shares compounds with PPARg SRC-3 ag; biochemical SRC-2 recruitment by PPARgamma; activation, % at 8 µM; hit rate 52% among 790
# PPARg SRC1 ag: PPARgamma agonists recruiting SRC-1 coactivator, confirmation, biochemical; hit rate 43% among 790; activation, % at 8 µM; PPARgamma–SRC-1 coactivator recruitment biochemical assay; shares compounds with PPARg SRC-3 ag; AID 1300, 2008; in the data active = activation above about 20%
# PPARg SRC3 ag: PPARgamma-driven SRC-3 coactivator recruitment agonists, confirmation, biochemical. shares compounds with PPARg SRC-3 ag. biochemical PPARgamma-SRC-3 coactivator recruitment, agonist mode. activation, % at 8 µM. hit rate 29% among 790; in the data active = activation above about 24%
# A number is an active result; – = inactive; · = no result given. The list is not random: actives were taken first. Their share in the collection is about 0.84%. Cut-off read from the data, not from the text of the source, unless noted: active = activation above about 22%; inactive = the rest.
SMILES,SRC2 TRFRET art,SRC1 TRFRET art,PPARg SRC1 recr,SRC3 TRFRET art,PPARg SRC-2 ag,PPARg SRC-3 ag,PPARg SRC2 ag,PPARg SRC1 ag,PPARg SRC3 ag
O=C(NC1CC2CCCC(C1)N2Cc1cccs1)c1ccc([N+](=O)[O-])cc1 (stereo unspecified),–,–,–,–,–,–,·,·,·
Cc1cc(NS(=O)(=O)c2ccc(NC(=O)c3ccco3)cc2)no1,–,·,21.3,·,–,–,–,–,–
O=C(CCSc1nnc2ccc3ccccc3n12)Nc1ccc(F)cc1,–,·,–,·,–,32.5,29.4,24.0,–
CCOC(=O)c1c(-c2cccs2)csc1NC(=O)CCCC(=O)O,2153,·,–,·,25.0,–,25.0,–,–
COc1cc(NC(C)=O)ccc1-c1cc2ccccc2oc1=O,–,–,–,–,–,–,·,·,·
O=C(Cn1cncn1)NCCCc1ccccc1,–,–,–,–,–,–,·,·,·
C/C(CC(=O)Nc1cccc(Cl)c1Cl)=N\NC(=O)c1ccccc1N,–,–,–,–,–,–,·,·,·
c1cc2c(cnc3cscc32)s1,2391,3316,48.8,2526,53.0,28.9,62.3,50.6,41.9
CC(=O)Sc1nc(-c2ccccc2)[nH]c1S(=O)(=O)c1ccc(C)cc1,–,–,22.4,–,–,37.2,–,21.2,–
CCN(CC)CCCN1C(=O)C(O)=C(C(=O)c2cc3ccccc3o2)C1c1ccccn1 (stereo unspecified),2586,·,42.9,·,47.5,61.6,40.0,30.3,27.0
O=C(c1ccc(Cl)cc1)n1c(NCc2ccccc2)n[nH]c1=S,–,–,–,–,–,–,·,·,·
CC(=O)c1sc(Nc2ccccn2)nc1C,2724,·,53.2,·,48.2,73.8,37.5,25.0,26.2
O=C(NCc1ccccc1F)Nc1ccc([N+](=O)[O-])cc1,–,–,–,–,–,–,·,·,·
Cc1cc([N+](=O)[O-])ccc1NC(=O)CSc1nccc(=O)[nH]1,–,–,–,–,–,–,·,·,·
CCC(NC(=O)c1ccccc1NC(=O)c1ccco1)C(=O)NC1CCCCC1 (stereo unspecified),2076,·,–,·,24.9,–,–,–,–
CSc1oc(-c2ccccc2)nc1C(N)=O,–,·,–,·,–,30.2,27.3,–,–
NC(=O)c1cccc2c(=O)oc3ccccc3c12,–,·,–,·,–,–,·,·,·
CN(C)c1ccc(/C=C/c2ccc3ccccc3[n+]2C)cc1,2876,3396,66,2738,94,59,41,33,31
COc1cc(OC)c(-c2c3cc(O)c(=O)cc-3oc3cc(O)c(O)cc23)cc1OC,–,–,–,–,–,–,·,·,·
COc1cc(/C=C/C(=O)OCC(=O)Nc2ccc(C)cc2[N+](=O)[O-])ccc1O,–,–,–,–,24.9,–,–,–,–
CC1(C)CC(Cc2nc(=S)[nH][nH]2)C(=O)O1 (stereo unspecified),–,–,–,–,–,–,·,·,·
Cc1ccc(N2CCC(N3CCN(C4CCCCC4)C(CCO)C3)CC2)cc1 (stereo unspecified),–,–,–,–,–,–,·,·,·
c1cn(-c2ccc(-c3ccnc4ncnn34)cc2)cn1,–,–,–,–,–,–,·,·,·
Cc1cccn2c(CN(C)CCC3CCCCO3)c(C(=O)N3CCCCC3)nc12 (stereo unspecified),–,–,–,–,–,–,·,·,·
COc1cc(-c2nc3ccccc3s2)ccc1O,2089,·,23.4,·,30.3,30.7,30.5,32.7,–
SMILES,SRC2 TRFRET art,SRC1 TRFRET art,PPARg SRC1 recr,SRC3 TRFRET art,PPARg SRC-2 ag,PPARg SRC-3 ag,PPARg SRC2 ag,PPARg SRC1 ag,PPARg SRC3 ag
O=C(Oc1c(Br)cc(Br)c2cccnc12)N1CCCCC1,–,–,28.7,–,–,–,–,–,–
Cc1cc(-c2ccc(Br)s2)nc(-n2cccc2)n1,2162,2540,25.8,2617,24.8,23.7,42.1,28.5,25.7
O=C1CCC(=O)N1c1ccc(-c2nc3ccccc3s2)cc1,–,–,27.7,–,24.7,–,–,–,–
CCOC(=O)NC(=O)C(/C=N/c1sccc1C(=O)OC)=C(\C)O,–,–,–,–,–,–,·,·,·
COc1cccc(C2=NCCc3cc4c(cc32)OCO4)c1OC,–,–,–,–,–,–,·,·,·
CC(=O)Nc1ccccc1OCC(=O)NCC(F)(F)F,–,–,–,–,–,–,·,·,·
O=C(COC(=O)C1=COCCO1)NCc1ccc(Cl)cc1,–,–,–,–,–,–,·,·,·
Cc1ccc(C(=O)COC(=O)c2cc(=O)[nH]c3ccccc23)cc1C,–,–,–,–,–,–,·,·,·
CCOC(=O)Cc1csc(NC(=O)c2sc3nc4c(C)cc(C)cc4cc3c2N)n1,–,·,–,·,–,26.6,–,–,–
Cc1ccccc1CC1(CO)CCCN(C(=O)c2ccc3ncccc3c2)C1 (stereo unspecified),–,–,–,–,–,–,·,·,·
S=C(Nc1ccc2nsnc2c1)N1CCCCC1,–,–,–,–,22,–,–,–,–
COC1Cc2ccccc2N(C(=O)N2CCN(CCO)CC2)c2ccccc21 (stereo unspecified),–,·,19.0,·,–,–,–,–,–
CCS(=O)(=O)c1ccc2oc(Nc3cccc(OC)c3)nc2c1,–,–,–,–,–,–,·,·,·
Cc1nc(NC(N)=S)sc1C(=O)Nc1ccccc1,–,·,–,·,–,27.2,–,–,–
COc1ccc(-c2nnc(SCC(=O)c3[nH]c(C)c(C(C)=O)c3C)o2)cc1,–,·,19.0,·,–,–,–,–,–
Cc1cc(N2C3CCC2CC(O)(c2ccc(F)cc2)C3)nc(-c2ccccc2)n1 (stereo unspecified),–,·,–,·,–,–,·,·,·
O=C(CSc1c2c(nc3ccccc13)CCC2)N1CCCC1,–,–,–,–,–,–,·,·,·
c1ccc(Cc2nnc(Sc3ccccc3)c3ccccc23)cc1,4254,·,64.7,·,117.4,113.2,77.4,52.4,53.4
Cc1cc(-c2sccc2Br)nc(-n2cccc2)n1,–,–,22.1,2170,–,–,–,–,–
